Unmarked numbers belong to inactive results.
System: Vero E6 infected with SARS-CoV-2
Assay: inhibition of SARS-CoV-2 cytopathic effect; higher = more antiviral protection, active = above 15
Details: 48 h

Compound | inhibition of SARS-CoV-2 cytopathic effect (1 nM) [%] | inhibition of SARS-CoV-2 cytopathic effect (8.33 nM) [%] | inhibition of SARS-CoV-2 cytopathic effect (100 nM) [%] | inhibition of SARS-CoV-2 cytopathic effect (833.33 nM) [%] | inhibition of SARS-CoV-2 cytopathic effect (10000 nM)
O=c1cc(-c2ccccc2)oc2cc(O)c(O)c(O)c12 [baicalein] | 1.61 | 3.69 | -0.24 | -2.55 | -5.11%
CC(=O)Oc1cccc(C(=O)O)c1OC(C)=O [dipyrocetyl] | -0.44 | -1.4 | 2.59 | -0.15 | 5.25%
COc1cc(NC(=O)c2cccc(-n3cc(NC(=O)Nc4cccc(C)c4)cn3)c2)cc(OC)c1OC | -0.97 | -0.75 | 2.66 | 0.39 | -0.61%
NCCCCCC(O)(P(=O)(O)O)P(=O)(O)O [neridronic-acid] | 0.84 | -0.27 | -2.11 | 2.29 | 3.47%
O[C@@H]1CO[C@H]2[C@@H]1OC[C@@H]2O [isosorbide] | -0.13 | 1.81 | 1.18 | 3.22 | 3.05%
O=C1[C@@H]2[C@H]3CC[C@H](C3)[C@@H]2C(=O)N1CCCCN1CCN(c2ncccn2)CC1 [tandospirone] | 2.41 | 0.1 | -0.17 | 1.06 | 0.15%
CS(=O)(=O)CCNCc1ccc(-c2ccc3ncnc(Nc4ccc(OCc5cccc(F)c5)c(Cl)c4)c3c2)o1 [lapatinib] | -1.4 | 0.42 | -3.11 | -11.4 | -7.81%
CC(C)(C)C(=O)NCCCC(=O)O [pivagabine] | 0.01 | -1.15 | -1.01 | 0.86 | -0.03%
CNS(=O)(=O)Nc1nccc(Cc2c(C)c3ccc(Oc4ncccn4)cc3oc2=O)c1F | -0.25 | -3.18 | -10.4 | -17.5 | -15.7%
N#Cc1ccc(C(c2ccc(C#N)cc2)n2cncn2)cc1 [letrozole] | -1.89 | 4.26 | 0.11 | -2.14 | -1.61%
CC1Nc2ccc(Cl)cc2S(=O)(=O)N1 (stereo not given) | 0.09 | 1.51 | -2.37 | 1.75 | 2.76%
CCN(CC)CCNC(=O)c1ccc(N)cc1 [procainamide] | -2.56 | 0.24 | -0.04 | -1.26 | 0.87%
COc1cccc(-c2cc(=O)c3ccccc3o2)c1N | 1.12 | -3.81 | -0.32 | -3.58 | -5.22%
CNc1nc(-c2ccc3c(N)n[nH]c3c2)cc(N2C[C@@H](C(=O)NC3CCCCC3)CC[C@H]2C)n1 | 2.6 | 3.93 | 1.23 | 0.1 | -5.35%
O=C(c1ccc(-c2ccc(Cl)cc2)o1)N(Cc1ccccn1)c1ccc(N2CCNCC2)cc1 | -2.64 | 1.12 | -0.23 | -1.66 | 43.8% (active)
O=C(Nc1ccc(-c2ccnc(Nc3ccc(N4CCOCC4)cc3)n2)cc1)C1CCCN1 (stereo not given) | -1.37 | -1.43 | -0.97 | -1.01 | 8.93%
CC(Oc1ccc(O)cc1)(P(=O)(O)O)P(=O)(O)O | -3.21 | -1.85 | 3.91 | -1.36 | -1.37%
CCN1CCCC1=O [1-ethyl-2-pyrrolidone] | -1.68 | 2.91 | 3.54 | -0.7 | -2.48%
O=C(NC(=O)c1c(F)cccc1Cl)NC1c2ccccc2-c2ccccc21 | -0.23 | -0.67 | 1.6 | 2.13 | 0.4%

— the supplement of paper PMC13380429
